The results in this text go back to PubChem BioAssay (EPA / NIEHS).

Read-out in assay [1]: Monokine induced gamma interferon (MIG), CXCL9 (gene 4283)
The assay is described as follows: BSK_KF3CT_MIG: BioMAP Diversity Plus: KF3CT Assay for Monokine induced gamma interferon (MIG) Biomarker Activity (AID 2284248). The following applies: primary human keratinocytes with fibroblasts. In short, it runs like this: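 ELISA read-out of MIG after 24 h chemical exposure of human skin primary co-culture (keratinocytes, foreskin fibroblasts). Gain of signal relative to DMSO negative control was analysed.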

Read-out in assay [2]: Vascular cell adhesion molecule 1 (VCAM1), VCAM1 (gene 7412)
Put plainly: BSK_BF4T_VCAM1: BioMAP Diversity Plus: BF4T Assay for Vascular cell adhesion molecule 1 (VCAM1) Biomarker Activity (AID 2284249). The following applies: primary human bronchial epithelial cells with fibroblasts. In short, it runs like this:
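Human bronchial epithelial cell and dermal fibroblast co-culture exposed 24 h. VCAM-1 measured by ELISA; parallel SRB total-protein staining for cytotoxicity. Fitted in positive direction relative to DMSO.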

Read-out in assay [3]: Interferon-inducible T-cell alpha chemoattractant (ITAC), CXCL11 (gene 6373)
The assay is described as follows: BSK_hDFCGF_ITAC: BioMAP Diversity Plus: hDFCGF Assay for Interferon-inducible T-cell alpha chemoattractant (ITAC) Biomarker Activity (AID 2284251). The following applies: primary human foreskin fibroblasts. Summed up:
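ELISA readout of I-TAC after 24 h chemical exposure; human dermal foreskin fibroblast primary cells. Positive-direction fitting vs DMSO baseline. Parallel SRB total-protein staining (0.1% SRB after 10% TCA fixation, 560 nm) flags cytotoxicity.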

Read-out in assay [4]: Monocyte Chemoattractant Protein-1 (MCP1), CCL2 (gene 6347)
Put plainly: BSK_IMphg_MCP1: BioMAP Diversity Plus: IMphg Assay for Monocyte Chemoattractant Protein-1 (MCP1) Biomarker Activity (AID 2284253). The following applies: primary human endothelial cells with macrophages. Summed up:
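Human venular endothelial cells co-cultured with macrophages; MCP-1 measured by ELISA 24 hours post-dose and fitted against DMSO. Cytotoxicity monitored by SRB total-protein staining in parallel cultures.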

Read-out in assay [5]: Macrophage Inflammatory Protein-1 Alpha (MIP1a), CCL3 (gene 6348)
Put plainly: BSK_IMphg_MIP1a: BioMAP Diversity Plus: IMphg Assay for Macrophage Inflammatory Protein-1 Alpha (MIP1a) Biomarker Activity (AID 2284255). The following applies: primary human endothelial cells with macrophages. Summed up: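 Co-culture of human venular endothelial cells and macrophages exposed to compounds for 24 h; MIP-1a measured by ELISA relative to DMSO. Cytotoxicity assessed in parallel cultures by sulforhodamine B total-protein staining at 560 nm.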

Read-out in another assay: CD69, CD69 (gene 969)
Put plainly: BSK_IMphg_CD69: BioMAP Diversity Plus: IMphg Assay for CD69 Biomarker Activity (AID 2284257). The following applies: primary human endothelial cells with macrophages. Summed up: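 Human venular endothelial cells co-cultured with macrophages; CD69 quantified by ELISA 24 h after compound addition. Activity fitted in the positive direction relative to DMSO baseline; cytotoxicity tracked in parallel cultures via SRB total-protein staining.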

Read-out in assay [6]: Eotaxin 3, CCL26 (gene 10344)
Put plainly: BSK_BF4T_Eotaxin3: BioMAP Diversity Plus: BF4T Assay for Eotaxin 3 Biomarker Activity (AID 2284258). The following applies: primary human bronchial epithelial cells with fibroblasts. In short, it runs like this: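 Co-culture of human bronchial epithelial cells and dermal fibroblasts, exposed to chemicals for 24 h versus DMSO. Eotaxin-3 quantified by ELISA; cytotoxicity checked in parallel cultures by sulforhodamine B total-protein staining.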

Read-out in assay [7]: Monocyte Chemoattractant Protein-1 (MCP1), CCL2 (gene 6347)
Put plainly: BSK_BF4T_MCP1: BioMAP Diversity Plus: BF4T Assay for Monocyte Chemoattractant Protein-1 (MCP1) Biomarker Activity (AID 2284259). The following applies: primary human bronchial epithelial cells with fibroblasts. Summed up:
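Co-culture of bronchial epithelial cells and dermal fibroblasts dosed with chemical; MCP-1 measured by ELISA 24 h later. Activity fitted in positive direction versus DMSO; cytotoxicity checked by SRB staining in parallel cultures.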

Read-out in assay [8]: Interleukin-8 (IL8), CXCL8 (gene 3576)
Put plainly: BSK_MyoF_IL8: BioMAP Diversity Plus: MyoF Assay for Interleukin-8 (IL8) Biomarker Activity (AID 2284261). The following applies: primary human lung fibroblasts. Summed up:
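Lung fibroblasts (human primary) → chemical exposure → 24 h → IL-8 measured by ELISA. Signal increase scored versus DMSO control.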

Read-out in the next assay: CD90, THY1 (gene 7070)
The assay is described as follows: BSK_BF4T_CD90: BioMAP Diversity Plus: BF4T Assay for CD90 Biomarker Activity (AID 2284262). The following applies: primary human bronchial epithelial cells with fibroblasts. In short, it runs like this:
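Co-culture of human bronchial epithelial cells and dermal fibroblasts, 24 h compound exposure. Cell-surface CD90 measured by ELISA relative to DMSO; parallel SRB total-protein staining for cytotoxicity.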

Read-out in assay [9]: Interleukin-8 (IL8), CXCL8 (gene 3576)
Put plainly: BSK_BF4T_IL8: BioMAP Diversity Plus: BF4T Assay for Interleukin-8 (IL8) Biomarker Activity (AID 2284263). The following applies: primary human bronchial epithelial cells with fibroblasts. In short, it runs like this: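 Human bronchial epithelial cells with dermal fibroblasts co-culture; IL-8 measured by ELISA 24 hours after dosing, fitted vs DMSO. Cytotoxicity tracked in parallel cultures by SRB total-protein staining.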

Read-out in assay [10]: Interleukin-1 alpha (IL1a), IL1A (gene 3552)
Put plainly: BSK_BF4T_IL1a: BioMAP Diversity Plus: BF4T Assay for Interleukin-1 alpha (IL1a) Biomarker Activity (AID 2284264). The following applies: primary human bronchial epithelial cells with fibroblasts. Summed up:
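Human bronchial epithelial cells co-cultured with dermal fibroblasts, dosed and read at 24 h. Secreted/surface IL-1α quantified by ELISA; gain-of-signal fitted relative to DMSO baseline. Parallel SRB total-protein staining tracked cytotoxicity.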

Read-out in another assay: Decorin, DCN (gene 1634)
The assay is described as follows: BSK_MyoF_Decorin: BioMAP Diversity Plus: MyoF Assay for Decorin Biomarker Activity (AID 2284265). The following applies: primary human lung fibroblasts. Summed up: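 ELISA readout of decorin, 24 h post-dosing; primary human lung fibroblast (MyoF) culture; gain-of-signal fit vs DMSO baseline.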

The nature of assay [11]: BSK_MyoF_SRB: Viability Assessment in the BioMAP Diversity Plus: MyoF Assay (AID 2284267).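 Also: total protein by SRB absorbance in parallel cultures as cytotoxicity measure.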 The following applies: primary human lung fibroblasts. In short, it runs like this:
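Cytotoxicity in primary human lung fibroblasts is gauged by SRB total-protein staining 24 h after dosing, with DMSO as the negative control.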

Read-out in another assay: KRT18 (gene 3875)
The assay is described as follows: BSK_BF4T_Keratin818: BioMAP Diversity Plus: BF4T Assay for Keratin 818 Biomarker Activity (AID 2284266). The following applies: primary human bronchial epithelial cells with fibroblasts. Summed up:
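Co-culture of human bronchial epithelial cells and dermal fibroblasts, chemical exposure 24 h. Keratin 8/18 measured by ELISA; positive-direction fit vs DMSO. SRB total protein run in parallel cultures for cytotoxicity.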

Read-out in assay [12]: Interleukin-8 (IL8), CXCL8 (gene 3576)
The assay is described as follows: BSK_KF3CT_IL8: BioMAP Diversity Plus: KF3CT Assay for Interleukin-8 (IL8) Biomarker Activity (AID 2284254). The following applies: primary human keratinocytes with fibroblasts. In short, it runs like this:
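IL-8 read-out: ELISA, 24 h post-dose, human skin primary co-culture (keratinocytes + foreskin fibroblasts). DMSO = baseline; positive-direction fit.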

Read-out in assay [13]: Plasminogen activator inhibitor-1 (PAI1), SERPINE1 (gene 5054)
The assay is described as follows: BSK_KF3CT_PAI1: BioMAP Diversity Plus: KF3CT Assay for Plasminogen activator inhibitor-1 (PAI1) Biomarker Activity (AID 2284252). The following applies: primary human keratinocytes with fibroblasts. In short, it runs like this: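 Signal is PAI-1 detected by ELISA in a human skin-derived keratinocyte/fibroblast co-culture, 24 h after dosing; DMSO served as negative control and baseline.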

Read-out in assay [14]: Plasminogen activator inhibitor-1 (PAI1), SERPINE1 (gene 5054)
The assay is described as follows: BSK_MyoF_PAI1: BioMAP Diversity Plus: MyoF Assay for Plasminogen activator inhibitor-1 (PAI1) Biomarker Activity (AID 2284256).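 Also: PAI-1 protein level measured by ELISA in fibroblast cultures; PAI-1 read 24 h after compound addition.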 The following applies: primary human lung fibroblasts. Summed up: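 MyoF lung fibroblasts, human primary; compound 24 h; PAI-1 ELISA; positive-direction fit vs DMSO baseline; parallel SRB total-protein staining for cytotoxicity.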

Read-out in assay [15]: Intercellular Adhesion Molecule 1 (ICAM1), ICAM1 (gene 3383)
Put plainly: BSK_BF4T_ICAM1: BioMAP Diversity Plus: BF4T Assay for Intercellular Adhesion Molecule 1 (ICAM1) Biomarker Activity (AID 2284260). The following applies: primary human bronchial epithelial cells with fibroblasts. In short, it runs like this:
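Co-culture of human bronchial epithelial cells and dermal fibroblasts exposed 24 h to chemical; cell-surface ICAM-1 quantified by ELISA. Parallel SRB total-protein staining assessed cytotoxicity; activity fitted relative to DMSO.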

Where “and” joins values, the source holds several entries; their conditions need not be identical. Identical values can stand only once. More than one record can exist for a structure, and the calls need not agree. Calls of active or inactive are those of the source. The calls were made as follows: active = hit-call score of the fitted dose curve at least 0.9, where 1 is the maximum; inactive = score below 0.9.

One may read the AC50 as the concentration giving half of the maximal activity seen.

Regarding `C=CC(=O)OCC(F)(F)C(F)(F)C(F)(F)C(F)(F)C(F)(F)C(F)(F)C(F)(F)C(F)F`, the outcome in assay [1] was “inactive”; in assay [2], “inactive”; in assay [4] it was “inactive”; in assay [5] it was “inactive”; with CD69, CD69 (gene 969) it was “inactive”; in [6] it was “inactive”. The outcome is “inactive” in assay [7]; “inactive” in assay [8]; “inactive” with CD90, THY1 (gene 7070); “inactive” in assay [9]; “inactive” in assay [10]; “inactive” with Decorin, DCN (gene 1634). Besides, the outcome in assay [11] was inactive. In addition, the AC50 in [3] was 30 µM (active); in the assay with Decorin, DCN (gene 1634) it was 10.3 µM (active).

As for `O=C(O)C(F)(F)C(F)(F)C(F)(F)OC(F)(C(F)(F)F)C(F)(F)F`, the outcome is “inactive” in assay [1]; “inactive” in assay [2]; “inactive” in assay [3]; “inactive” in [5]; “inactive” with CD69, CD69 (gene 969); “inactive” in assay [6]. Besides, the outcome in assay [7] was “inactive”; in assay [8], “inactive”; in the assay with CD90, THY1 (gene 7070) it was “inactive”; in assay [9], “inactive”; in assay [10], “inactive”; with Decorin, DCN (gene 1634), “inactive”. The result (in the assay with KRT18 (gene 3875); in [11]) was inactive. Also, the AC50 in assay [7] is 5.77 µM (active).

With `OCC(F)(F)C(F)(F)C(F)(F)C(F)(F)C(F)(F)C(F)(F)CO`, the outcome in assay [1] was “inactive”; in assay [2], “inactive”; in assay [3] it was “inactive”; in assay [12] it was “inactive”; in [5], “inactive”; in the assay with CD69, CD69 (gene 969), “inactive”. The outcome in assay [6] was “inactive”; in [7] it was “inactive”; in assay [8] it was “inactive”; with CD90, THY1 (gene 7070) it was “inactive”; in assay [9], “inactive”; in assay [10] it was “inactive”. Besides, the outcome with Decorin, DCN (gene 1634) is “inactive”; in assay [11], “inactive”.

On to `O=S(=O)(O)CCC(F)(F)C(F)(F)C(F)(F)C(F)(F)C(F)(F)C(F)(F)C(F)(F)C(F)(F)F`, for which the outcome in [1] is “inactive”; in [2], “inactive”; in assay [13] it was “inactive”; in assay [5] it was “inactive”; in assay [14] it was “inactive”; in the assay with CD69, CD69 (gene 969), “inactive”. The outcome in [7] is “inactive”; in assay [15], “inactive”; in assay [8], “inactive”; with CD90, THY1 (gene 7070) it was “inactive”; in [9], “inactive”; in [10], “inactive”. Moreover, the outcome with Decorin, DCN (gene 1634) is “inactive”; in assay [11] it was “inactive”. The half-maximal activity concentration (AC50) is 30 µM (active) in the assay with CD69, CD69 (gene 969); 15.1 µM (active) and 8.3 µM (active) in assay [6].

In the case of `O=C(O)C(F)(F)C(F)(F)C(F)(F)OC(F)(F)F`, the outcome in [1] is “inactive”; in assay [2], “inactive”; in assay [3], “inactive”; in assay [12], “inactive”; in assay [5] it was “inactive”; with CD69, CD69 (gene 969), “inactive”. In addition, the outcome is “inactive” in assay [6]; “inactive” in [7]; “inactive” in assay [8]; “inactive” with CD90, THY1 (gene 7070); “inactive” in assay [9]; “inactive” in assay [10]. The outcome with Decorin, DCN (gene 1634) was “inactive”; in assay [11] it was “inactive”. Besides, the AC50 in assay [9] was 0.218 µM (active).

Regarding `OCC(O)CC(F)(F)C(F)(F)C(F)(F)C(F)(F)F` (stereo not given), the outcome in [1] is “inactive”; in assay [2], “inactive”; in [3], “inactive”; in assay [5], “inactive”; with CD69, CD69 (gene 969), “inactive”; in assay [6], “inactive”. For the same molecule, the outcome was “inactive” in assay [7]; “inactive” in assay [8]; “inactive” in the assay with CD90, THY1 (gene 7070); “inactive” in assay [9]; “inactive” in [10]; “inactive” in the assay with Decorin, DCN (gene 1634). Also, the outcome in [11] was inactive. Further, the figures for the AC50 in assay [7] and in assay [9] were 0.263 µM (active) and 0.22 µM (active), respectively.
